# Data published in the supplement of paper PMC6518042.
# Unmarked numbers belong to inactive results.
# System: Pectobacterium parmentieri SCC3193
# Test: DuctApe activity index (growth/respiration on compound as sole nutrient source, blank-subtracted) (activity index (0-3)); higher = stronger utilization of the compound, active = 3 or more
# Conditions: nutrient role (plate category): carbon
# Experimental: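 Biolog Phenotype Microarray plates PM1, PM2A (carbon), PM3 (nitrogen) and PM4 (phosphorus/sulfur) inoculated with P. parmentieri SCC3193 in M9-C minimal salts medium with Biolog dye A, and read in the OmniLog for 46 h. Each well was tested in triplicate and the experiment was run twice. DuctApe computed a blank-subtracted activity index (AV, 0-3) from the mean curves; growth is positive at AV >= 3 and negative at AV <= 2.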
row,SMILES,DuctApe activity index
1,C/C=C/C=C/C(=O)O [Sorbic acid],0
2,CCC(=O)C(=O)O [a-Ketobutyric acid],0
3,OC[C@@H](O)[C@H](O)[C@@H](O)CO [Xylitol],0
4,CCCCCC(=O)O [Caproic acid],0
5,Nc1ncnc2c1ncn2[C@H]1C[C@H](O)[C@@H](CO)O1 [2`-Deoxyadenosine],1
6,COC(=O)CCC(=O)O [Mono-Methylsuccinate],2
7,O=C(O)[C@@H](O)[C@H](O)[C@H](O)[C@@H](O)C(=O)O [Mucic acid],3 (active)
8,"O=C1O[C@H](CO)[C@@H](O)[C@H]1O [D-Ribono-1,4-Lactone]",0
9,O=C(O)CCCCCCCCC(=O)O [Sebacic acid],0
10,OC[C@@H](O)[C@@H](O[C@H]1O[C@H](CO)[C@@H](O)[C@H](O)[C@H]1O)[C@H](O)[C@@H](O)CO [Maltitol],0
11,OC[C@H]1O[C@@H](O[C@H]2[C@H](O)[C@@H](O)[C@@H](O)O[C@@H]2CO)[C@H](O)[C@@H](O)[C@H]1O [a-D-Lactose],3 (active)
12,OC[C@H]1O[C@H](OC[C@H]2OC(O)[C@H](O)[C@@H](O)[C@@H]2O)[C@H](O)[C@@H](O)[C@H]1O (stereo partly drawn) [D-Melibiose],3 (active)
